The structures appear in SMILES notation. In all, about 110,000 compounds were measured (“z-score”: median about -0.1, highest 2% from about 2 on). This is one part of a sample in which the highest values are shown more often than they occur. Activity calls are given as the source filed them.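 The calls were made as follows: active = z-score in the third read window above 3 or below -3; inactive = the rest.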

Sequence of Metabotropic glutamate receptor 8 (Rattus norvegicus) (P70579 whole entry, looked up): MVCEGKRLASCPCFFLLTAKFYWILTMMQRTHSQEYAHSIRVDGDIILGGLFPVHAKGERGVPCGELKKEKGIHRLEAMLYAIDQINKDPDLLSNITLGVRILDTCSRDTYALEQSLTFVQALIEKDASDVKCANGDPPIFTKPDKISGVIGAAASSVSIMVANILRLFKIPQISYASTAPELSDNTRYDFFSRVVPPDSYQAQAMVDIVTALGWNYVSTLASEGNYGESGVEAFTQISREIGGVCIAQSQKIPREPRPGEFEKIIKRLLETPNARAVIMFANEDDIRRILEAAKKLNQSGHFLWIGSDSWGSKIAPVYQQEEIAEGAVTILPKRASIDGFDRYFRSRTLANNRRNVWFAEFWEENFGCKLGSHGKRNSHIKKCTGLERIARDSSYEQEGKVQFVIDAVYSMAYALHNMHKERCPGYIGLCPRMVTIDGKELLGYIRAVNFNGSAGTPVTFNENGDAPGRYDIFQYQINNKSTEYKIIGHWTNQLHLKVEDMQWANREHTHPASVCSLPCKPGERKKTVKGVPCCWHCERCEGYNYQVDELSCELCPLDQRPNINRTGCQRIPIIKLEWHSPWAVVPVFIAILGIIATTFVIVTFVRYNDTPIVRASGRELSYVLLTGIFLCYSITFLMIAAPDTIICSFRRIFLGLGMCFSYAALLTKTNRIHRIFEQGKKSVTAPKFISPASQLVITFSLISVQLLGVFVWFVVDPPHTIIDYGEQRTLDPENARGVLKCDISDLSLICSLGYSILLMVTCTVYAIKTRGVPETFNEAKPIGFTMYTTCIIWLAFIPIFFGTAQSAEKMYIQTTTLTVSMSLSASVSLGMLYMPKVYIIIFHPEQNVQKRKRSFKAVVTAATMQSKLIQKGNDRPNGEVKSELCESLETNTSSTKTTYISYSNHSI

This assay concerns the target Metabotropic glutamate receptor 8 (Rattus norvegicus) (UniProt P70579). Kind of assay: rat mGluR8 modulators via GIRK flux, primary screen, cell-based, thallium flux, HTS (AID 488969). The conditions noted are these: HEK293 rat mGluR8, GIRK (G protein-gated inwardly rectifying potassium channel) thallium flux, FluoZin2; at 10 µM; stronger effect = higher value; submaximal glutamate (EC20) added with thallium.
`CCCn1c(SCC(=O)/C(C#N)=C(\C)N)n[nH]c1=O` gave a z-score of -0.649.
In turn, `Cc1cc(C(=O)N/N=C/c2ccc(-c3ccccc3Cl)o2)n[nH]1` displayed a z-score of -0.496.
Compound `COC(=O)c1sccc1NC(=O)CSc1ccccc1NS(=O)(=O)c1ccc(F)cc1` gave a z-score of 0.941.
For `CCc1ccc(OCCOCC(O)CNC(C)CC)cc1` (configuration not stated), the z-score was 0.0842.
For `CCc1nc(SCC(=O)Nc2nnc(CC)s2)c2c(C)c(C)sc2n1`, the z-score is 8.71 (active).
The compound `Cc1ccc(O)c(C(=O)c2cnc3c(c2)COc2ccccc2-3)c1` yielded a z-score of -0.0344.
Take `CC(/C=N/NC(=O)c1c(Br)cnn1C)=C\c1ccccc1`: the z-score is 3.16 (active).
With `CCOc1cc(C(=S)N2CCC(O)CC2)ccc1OS(=O)(=O)c1ccc(Br)cc1` the figure was 0.875; with `CN1CCN(S(=O)(=O)c2cccc(C(=O)Nc3nc(-c4ccccc4)cs3)c2)CC1`, -0.528; with `OCCCCNCc1ccc(OCc2ccc(Cl)cc2Cl)cc1`, 1.19.
Take `CC(=O)Nc1ccc(NC(=O)CSc2nccn2Cc2ccccc2)cc1`: the z-score stood at 2.89.
As for `CC(C)CC(C(=O)Nc1oc(-c2ccccc2)c(-c2ccccc2)c1C#N)N1C(=O)c2ccccc2C1=O` (configuration not stated), the figure is -0.151; as for `CCOC(=O)N1CCN(CC(=O)N2c3ccccc3CC2C)CC1` (configuration not stated), -0.746.
Compound `COc1ccc2nc(NC(=O)c3cccc(-c4cc5ccccc5oc4=O)c3)sc2c1` had a z-score of 0.372.
Compound `CCn1c(=O)n(CC)c2cc(S(N)(=O)=O)c(C)cc21` showed a z-score of 0.381.
As for `Nc1nc2n(n1)C(c1cccs1)CC(c1ccccc1)N2` (configuration not stated), the figure is -0.0568; as for `Cc1ccccc1C(=O)NC(=S)Nc1ccc(S(=O)(=O)N(C)c2ccccc2)cc1`, 1.07; as for `CCc1ccccc1NC(=O)c1cc2sccc2n1C`, -0.142.
With `CN1CCN(C(=O)c2ccc3c(=O)n(Cc4ccco4)c(=S)[nH]c3c2)CC1` the figure was 0.757.
Take `O=C(NC(=S)Nc1ccc(N2CCCCC2)c(Cl)c1)c1cccs1`: the z-score was 8.72 (active).
As for `CC(=O)C1C(c2ccccc2)c2c(n[nH]c2C)CC1(C)O` (configuration not stated), the figure is 0.241; as for `CC(=O)N/C(=C/c1ccc(OS(=O)(=O)c2ccc(C)cc2)cc1)C(=O)NCCO`, -0.101.
As for `CC(=O)CCc1oc2ccc(NC(C)=O)cc2c1-c1ccc(C)o1`, the figure is -0.484.
With `COc1ccc(N(C(=O)c2cnsn2)C(C(=O)NC2CCCCC2)c2ccncc2)cc1` (configuration not stated) the figure was 0.0313; with `COCc1cc(C)nc2sc(C(=O)N3CCCCC3)c(N)c12`, 0.33.
Compound `COC(=O)CCC(=O)Nc1cccc(Cl)c1` registered a z-score of -0.0969.
With `C/C(=N\OCC(=O)Nc1ccc(F)c(F)c1F)c1cc2ccccc2o1` the figure was -1.92; with `CCc1c(C)nc(SCC(=O)N2CCc3ccccc32)[nH]c1=O`, 4.54 (active).
`C=CCn1c(-c2cccc(OC)c2)n[nH]c1=S`: the z-score was -0.21.
Consider `COc1ccc(NC(=O)C(=O)NNC(=O)c2cccs2)cc1`, for which the z-score was 7.11 (active).
Consider `Clc1ccc(-c2nnc3n2CCCS3)cc1`, for which the z-score was 0.105.
The compound `O=C(CCn1c(=O)oc2ccccc21)N(Cc1ccccc1)c1ccccn1` returned a z-score of 0.207.
On to `CCN=c1scc(-c2ccccc2)n1/N=C/c1ccccn1`, for which the z-score was found to be -0.0993.
With `CCOc1cc(/C=C2/NC(=O)N(CC(=O)Nc3cccc(C)c3)C2=O)ccc1O` the figure was -0.784.
As for `CC(C)NCCCOc1ccc(C(C)(C)c2ccccc2)cc1`, the figure is 0.192; as for `COc1ccc(/C=N/NC(=O)C(=O)/C=C2\NC3(CCCC3)Cc3ccccc32)cc1`, 0.0973; as for `CCOC(=O)c1cc(NC(=O)c2ccoc2C)cc(C(=O)OCC)c1`, -2.39.
With `Cc1cc(C)c2c(c1)-c1c(ssc1=S)C(C)(C)N2C(=O)CN1C(=O)c2ccccc2C1=O` the figure was 0.383; with `CC(=O)Nc1ccc(C(=O)N2CCCC2)cc1`, -0.0468.
In the case of `COCCCNC(=O)Cn1ncc2ccsc2c1=O`, the z-score was -0.327.
`CCCCOC(=O)c1ccc(NC(=O)/C=C/c2cccs2)cc1` gave a z-score of -0.063.
With `CCOc1ccc(-c2noc(COC)n2)cc1OC` the figure was -0.328; with `O=C(c1ccccc1)C(Sc1ncn[nH]1)c1ccccc1` (configuration not stated), -0.672.
With `COc1ccc2c(-c3ccccc3)cc(SCC(=O)N(C)C3CCS(=O)(=O)C3)nc2c1` (configuration not stated) the figure was 2.36.
With `C/C(=N\NC(=O)c1ccc(Cl)c(Cl)c1)c1ccc(Br)s1` the figure was 1.19.
Take `COC(=O)c1sccc1NC(=O)CSc1cccc(Cl)c1Cl`: the z-score was -0.0544.
With `c1ccc(Cc2nnc(-c3ccccc3)o2)cc1` the figure was 10.4 (active); with `COc1ccc2nc(C(F)(F)C(F)(F)F)c(C#N)c(N)c2c1`, -0.334.
For `O=C(Nc1cccc(-c2nnc(-c3ccccc3)o2)c1)C1CCCCC1`, the z-score was -0.0325.
With `O=[N+]([O-])c1ccc(-c2csc(N3CCc4ccccc4C3)n2)cc1` the figure was -0.0911.
With `NC(=O)C(Cc1ccccc1)NS(=O)(=O)c1ccc(N2CCCC2=O)cc1` (configuration not stated) the figure was 0.443.
`Oc1c(C=Nc2cccnc2)sc2ccccc12` showed a z-score of -0.313.
Turning to `Cc1ccccc1C(=O)NNC(=O)c1ccc(F)cc1`, the z-score was 0.0481.
On to `Cc1cc(C)nc(N=Nc2c(O)n(Cc3ccc(Cl)cc3)c3ccccc23)n1`, for which the z-score was 0.0163.
As for `CCOC(=O)C(C)Sc1nc(C2CC2)cc(C(F)(F)F)c1C#N` (configuration not stated), the figure is 1.1; as for `CC(C)Oc1cc(NC(=O)CS(=O)CC(=O)Nc2cccc(C(F)(F)F)c2)c(Cl)cc1Cl` (configuration not stated), 2.75; as for `FC(F)Sc1ccc(-n2cc(-c3ccccc3)[n+]3c2CCC3)cc1`, -0.0431.
Turning to `Cc1ccnc2nc(C(=O)Nc3nnc(CC(C)C)s3)nn12`, the z-score was -0.0103.
As for `O=C(NCC(c1cccs1)N1CCOCC1)c1ccccc1NS(=O)(=O)c1ccc(Cl)cc1` (configuration not stated), the figure is -0.359.
As for `CCOc1ccc2[nH]cc(C(=O)N3CCN(C4CCCCC4)CC3)c(=O)c2c1`, the z-score was -0.123.
With `COc1cccc(C(c2nnnn2CCc2ccccc2)N2CCN(c3ccccc3)CC2)c1OC` (configuration not stated) the figure was -0.689; with `O=C(Nc1ccccc1N1CCOCC1)c1ccccc1[N+](=O)[O-]`, -0.093.
As for `CCC(=O)NC(=S)NNC(=O)c1ccc(OC)cc1`, the figure is -0.0696; as for `Fc1ccc(CCNC(=S)Nc2ccc(F)cc2)cc1`, 0.103.
With `O=C(O)C1C2C=CC(O2)C1C(=O)Nc1ccc(S(=O)(=O)N2CCc3ccccc32)cc1` (configuration not stated) the figure was -0.0204.
In turn, `CC(=O)N1C(=O)c2cccc3cccc(c23)C(=O)N1C(C)=O` had a z-score of 0.73.
With `Cc1c(NC(=O)CCC2CCCCC2)c(=O)n(-c2ccccc2)n1C` the figure was 2.9.
Take `S=C(Nc1ccccc1Cl)Nc1ccc(Cl)cc1Cl`: the z-score was 5.05 (active).
With `Cc1onc(-c2ccccc2)c1C(=O)Nc1cccc2nsnc12` the figure was -0.396; with `CCOCCCNC(=O)CCCOc1ccccc1`, 0.0157; with `COc1ccc(CCN2C(=O)C(O)=C(C(C)=O)C2c2ccccc2OC)cc1OC` (configuration not stated), -0.511.
As for `N#CCC(=O)N/N=C1\CCCCC1C1CCCCC1` (configuration not stated), the figure is 0.419; as for `O=C(c1ccccc1)N1CCCc2ccccc21`, 3.33 (active); as for `CC1=C(C)CC(C(=O)Nc2cccc(Cl)c2)C(C(=O)O)C1` (configuration not stated), -0.289.
With `N/C(Cc1cccs1)=N\OC(=O)COc1ccccc1` the figure was -1.06; with `Cc1ccc(C(=O)N2CC(C)OC(C)C2)c(Cl)c1` (configuration not stated), -0.0463.
Take `COc1cccc2sc(Nc3nc(-c4ccccn4)cs3)nc12`: the z-score was 5.31 (active).
Turning to `CN1CCN(CCCNC(=O)c2ccc3c(c2)N(Cc2ccccc2)CCS3)CC1`, the z-score is 0.775.
For `CC(=O)c1cccc(NC(=O)C2CCCN2S(=O)(=O)c2cccc3cccnc23)c1` (configuration not stated), the z-score was 4.14 (active).
On to `FC(F)Sc1ccc(NC(=S)NC2CCC(NC(=S)Nc3ccc(SC(F)F)cc3)CC2)cc1` (configuration not stated), for which the z-score is -0.2.
As for `Cn1cccc1Cc1nnc(SCC(=O)Nc2ccc(F)cc2)n1-c1ccc(F)cc1`, the figure is -0.84.
Compound `COc1ccc(S(=O)(=O)N2CCC(C(=O)NCc3ccccn3)CC2)cc1Cl` displayed a z-score of -0.477.
Take `Cc1[nH]c2ccccc2c1NC(=O)CN1CCN(Cc2ccc3c(c2)OCO3)CC1`: the z-score came to -0.288.
On to `O=C(c1ccc2c(=O)n(C3CCCC3)c(=S)[nH]c2c1)N1CCc2ccccc21`, for which the z-score was 9.93 (active).
In the case of `O=C(NCC(=O)N1CCN(c2ncccn2)CC1)c1cccs1`, the z-score amounted to 0.235.
`Cc1ccc(S(=O)(=O)N2CCN(C(=O)N(c3ccccc3)c3ccccc3)CC2)cc1` registered a z-score of -0.559.
With `O=C(Nc1nnc(-c2ccc(Cl)cc2)o1)c1nc2ccccc2s1` the figure was 4.07 (active).
With `N#Cc1ccccc1CSc1ccc(-c2nc3ccccc3[nH]2)cn1` the figure was -0.154; with `COc1cc(NC(=O)c2cc(OC)c(OC)c(OC)c2)c(OC)cc1NC(=O)CN1CCCCC1`, -2.33; with `CN1CCN(/C=N/c2c(C#N)cnn2-c2ccccc2)CC1`, 0.237.
`O=C(O)C1CCN(C(=O)c2ccccc2Cl)CC1`: the z-score is -0.551.
With `CCC(=O)c1c[nH]c(C(=O)NCCCN2CCOCC2)c1` the figure was -0.121; with `Cc1ccc(-c2nc3ccc(NS(=O)(=O)c4ccccc4)cc3[nH]2)o1`, 1.31; with `O=C(Oc1c(Cl)cc(Cl)c2cccnc12)c1ccco1`, 3.13 (active).
In turn, `Cc1cc(C(=O)CSc2nnc(-c3cccnc3)n2-c2ccccc2)c(C)n1CC1CCCO1` (configuration not stated) returned a z-score of -0.185.
As for `Cc1cc(C)c2nc(NC(=O)c3cc(C)on3)sc2c1`, the figure is 12 (active).
With `Cc1ccc(C)c(Nc2nc3nonc3nc2N2CCOCC2)c1` the figure was 0.382.
As for `Cc1ccc(NC(=O)CSC(N)=O)cc1Cl`, the figure is 5.44 (active); as for `COc1ccc2[nH]c3c(Cl)ncnc3c2c1`, -0.502.
As to `COc1ccc(S(=O)(=O)n2nc(C)cc2C)c(C)c1C`, the z-score is -0.246.
In the case of `CCOc1ccccc1NC(=O)Cc1c(F)cccc1Cl`, the z-score was -0.491.
Take `O=C(Cn1nc(Cc2ccncc2)c2ccccc2c1=O)N1CCN(C(=O)c2ccco2)CC1`: the z-score was 3.76 (active).
As to `CCn1c(SCC(=O)NC(=O)NCc2ccco2)nc2sc(C)c(C)c2c1=O`, the z-score is 3.05 (active).
`CCc1ccc(-c2nc(CN3CCC(C(=O)NCCc4ccc(OC)c(OC)c4)CC3)c(C)o2)cc1`: the z-score amounted to 0.471.
As for `CC(C)n1c(-c2ccc(C(C)(C)C)cc2)n[nH]c1=S`, the figure is 8.21 (active); as for `Cc1cc(=O)c2ccccc2[nH]1`, 0.0595; as for `CSc1ccc(Cc2ccc(Cl)cc2Cl)nn1`, -0.154.
